A number with no mark means an inactive call. Records with an inconclusive call do not appear. A call without a number means that no potency is given here. Active and inactive are the calls of the source. Unless noted, calls follow the shape of the dose curve; as a rule, active = well fitted curve in the direction sought with a large enough effect; inconclusive = small, poorly fitted or top-dose-only effect, or another doubt; inactive = no such curve, though single readings can be large; an effect the other way counts as inactive or inconclusive.
Assays:
[1] = molecular target: Mitogen-activated protein kinase 10 (Mus musculus) (UniProt Q61831); assay: JNK3 AlphaScreen Assay (AID 530; active = well fitted curve in either direction with a large enough effect, not every such curve was filed as active;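 also: kinase came from lysate of stimulated human HepG2 cells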; also: potency is read from the fitted curve at half-maximal effect;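 as to activity change, negative = inhibition: signal reports phosphorylation of biotinylated GST-cJun 1-79 at Ser73 with 10 µM ATP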)
Summary of the method: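 HepG2 lysate (IL-1b/TNFa pre-activated) + biotin-GST-cJun 1-79 + anti-pSer73 cJun; cpd titration, 15 min RT; ATP 10 uM start; Tris pH 7.6, MgCl2, DTT, vanadate; beads in EDTA buffer; AlphaScreen.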

[2] = Viability counterscreen for antagonist of constitutive androstane receptor (CAR) against the NCATS DSHEA and TCM libraries (AID 1794837);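 also: compound exposure lasted 24 h before viability reading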
Summary of the method: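 Cell viability, CellTiter-Fluor, Ex/Em 405/540 nm, 1 h at 37C. HepG2-CYP2B6-hCAR, 2,500 cells/well; cpds + CITCO 48 uM final (antagonist mode), 24 h, 37C/5% CO2.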

[3] = molecular target: Nuclear receptor subfamily 1 group I member 3 (Homo sapiens) (UniProt Q14994); assay: Primary qHTS for agonist of constitutive androstane receptor (CAR) against the NCATS DSHEA and TCM libraries (AID 1794839); also: potency is read from the fitted curve at half-maximal effect
Nuclear receptor subfamily 1 group I member 3 (Homo sapiens), sequence (Q14994 whole entry, looked up): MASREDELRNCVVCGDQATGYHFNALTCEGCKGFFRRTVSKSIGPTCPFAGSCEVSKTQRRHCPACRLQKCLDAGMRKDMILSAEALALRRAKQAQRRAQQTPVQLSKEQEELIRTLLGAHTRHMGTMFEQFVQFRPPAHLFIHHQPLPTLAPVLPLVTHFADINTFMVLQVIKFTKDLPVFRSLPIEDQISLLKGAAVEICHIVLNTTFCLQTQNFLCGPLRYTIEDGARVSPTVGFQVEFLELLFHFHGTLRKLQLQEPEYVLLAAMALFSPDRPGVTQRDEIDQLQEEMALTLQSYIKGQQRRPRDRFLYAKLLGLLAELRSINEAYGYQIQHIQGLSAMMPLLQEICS
Summary of the method: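 Luminescence from ONE-Glo luciferase was the agonist read-out in HepG2-CYP2B6-hCAR cells exposed 24 h to test substances. Wells also held the CAR antagonist PK11195 at 0.75 µM final. Viability was by CellTiter-Fluor fluorescence.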

[4] = HepG2 viability counterscreen (readout 2: ATP content) against the NCATS DSHEA and TCM libraries (AID 1794840)
Summary of the method: (§1)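 1,000 HepG2 cells/well, 4 h attach; compounds ~24 h, 37C/5% CO2. Readout 1: GF-AFC 25 uM final, 30 min, fluorescence 380/510 nm. Readout 2: CellTiter-Glo, 30 min RT, luminescence.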

[5] = HepG2 viability counterscreen (readout 1: protease activity) against the NCATS DSHEA and TCM libraries (AID 1794841);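 also: cells exposed to compounds for about 24 h before the protease read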
Summary of the method: as §1

[6] = molecular target: Cytochrome P450 3A4 (Homo sapiens) (UniProt P08684); assay: qHTS for inhibitors of CYP3A4 against the NCATS DSHEA and TCM libraries (AID 1919971); also: potency is read from the fitted curve at half-maximal effect;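 as to activity change, negative = inhibition: inhibition lowers luminescence from luciferin made by CYP3A4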
Cytochrome P450 3A4 (Homo sapiens), sequence (P08684 whole entry, looked up, canonical isoform): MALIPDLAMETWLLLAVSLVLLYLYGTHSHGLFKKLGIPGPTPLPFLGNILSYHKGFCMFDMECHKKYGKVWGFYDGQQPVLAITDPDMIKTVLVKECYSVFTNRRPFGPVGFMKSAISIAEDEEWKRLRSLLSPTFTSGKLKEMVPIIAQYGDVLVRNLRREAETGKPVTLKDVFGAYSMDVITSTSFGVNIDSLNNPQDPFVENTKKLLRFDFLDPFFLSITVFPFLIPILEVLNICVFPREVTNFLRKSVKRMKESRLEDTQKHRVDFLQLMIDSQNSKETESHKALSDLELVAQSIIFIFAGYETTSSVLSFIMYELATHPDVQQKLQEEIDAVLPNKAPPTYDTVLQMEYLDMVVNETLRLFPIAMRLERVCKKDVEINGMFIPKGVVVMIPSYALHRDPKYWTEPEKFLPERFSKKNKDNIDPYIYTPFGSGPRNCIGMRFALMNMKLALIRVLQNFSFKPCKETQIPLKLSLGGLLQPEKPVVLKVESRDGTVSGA
Summary of the method: (§2)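 Isoform-specific enzyme and substrate levels; enzyme-free wells as background. Reaction: 1x NADPH regenerating system, 30-45 min, room temperature, shielded from light; luminescent detection reagent added, 30 min.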

[7] = molecular target: Cytochrome P450 2D6 (Homo sapiens) (UniProt P10635); assay: qHTS for inhibitors of CYP2D6 against the NCATS DSHEA and TCM libraries (AID 1919972); also: potency is read from the fitted curve at half-maximal effect
Cytochrome P450 2D6 (Homo sapiens), sequence (P10635 whole entry, looked up): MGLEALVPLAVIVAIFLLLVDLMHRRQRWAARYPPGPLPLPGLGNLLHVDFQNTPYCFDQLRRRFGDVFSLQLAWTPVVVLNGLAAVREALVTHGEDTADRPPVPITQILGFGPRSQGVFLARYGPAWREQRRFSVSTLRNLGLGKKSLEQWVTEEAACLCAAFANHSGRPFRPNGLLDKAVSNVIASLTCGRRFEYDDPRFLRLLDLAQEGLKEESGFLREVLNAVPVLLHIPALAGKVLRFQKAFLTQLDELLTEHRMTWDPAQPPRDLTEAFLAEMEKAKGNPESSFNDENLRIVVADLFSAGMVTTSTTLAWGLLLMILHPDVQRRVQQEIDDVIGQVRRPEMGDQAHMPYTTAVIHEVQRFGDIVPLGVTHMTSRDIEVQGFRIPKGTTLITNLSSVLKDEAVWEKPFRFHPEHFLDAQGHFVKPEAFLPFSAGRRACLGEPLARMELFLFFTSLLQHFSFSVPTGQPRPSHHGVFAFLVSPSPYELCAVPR
Summary of the method: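 qHTS, concentration–response format with most substances from 19.5 nM. CYP2D6 + pro-luciferin substrate, 15 min with compound, then 1x NADPH regen, 30–45 min RT dark. Glo detection 30 min, luminescence. Quinidine control.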

[8] = KB-3-1 P-gp reporter qHTS against the NCATS DSHEA and TCM libraries (AID 1919975)
Summary of the method: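 CellTiter-Glo luminescence viability readout; KB-3-1 parental cells, 500/well, attached ~4 h, then compound for ~72 h, 37C, 5% CO2. Bortezomib intraplate control.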

[9] = molecular target: Cytochrome P450 1A2 (Homo sapiens) (UniProt P05177); assay: qHTS for inhibitors of CYPIA2 against the NCATS DSHEA and TCM libraries (AID 1919976); also: potency is read from the fitted curve at half-maximal effect;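 as to activity change, negative = inhibition: light from luciferin formed by CYP1A2 from a pro-luciferin substrate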
Cytochrome P450 1A2 (Homo sapiens), sequence (P05177 whole entry, looked up): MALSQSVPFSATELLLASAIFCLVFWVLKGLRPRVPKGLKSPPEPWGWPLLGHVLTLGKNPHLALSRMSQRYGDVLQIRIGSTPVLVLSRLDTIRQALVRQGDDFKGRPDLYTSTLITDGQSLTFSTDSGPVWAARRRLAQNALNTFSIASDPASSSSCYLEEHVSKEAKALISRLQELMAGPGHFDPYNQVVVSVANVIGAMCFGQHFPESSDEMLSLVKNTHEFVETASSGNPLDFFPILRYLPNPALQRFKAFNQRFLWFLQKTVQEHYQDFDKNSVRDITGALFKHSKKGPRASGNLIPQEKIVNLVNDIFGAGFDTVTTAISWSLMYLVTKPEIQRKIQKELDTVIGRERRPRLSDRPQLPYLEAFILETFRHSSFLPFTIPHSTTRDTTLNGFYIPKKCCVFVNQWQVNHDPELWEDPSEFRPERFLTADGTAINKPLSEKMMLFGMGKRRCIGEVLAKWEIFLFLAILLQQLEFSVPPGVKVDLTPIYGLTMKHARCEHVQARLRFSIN
Summary of the method: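 Furafylline served as the plate control. Compounds met CYP1A2 and pro-luciferin substrate 15 min before NADPH regeneration solution (1x) was added; after 30-45 min at RT, P450-Glo reagent was added for 30 min and luminescence was measured.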

[10] = qHTS Counterscreen for compound interference against the NCATS DSHEA and TCM libraries (AID 1919978); settings: firefly luciferase detection reagent interference, luminescence;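 also: compounds preincubated with 1 µM D-luciferin or buffer before detection reagent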
Summary of the method: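 Luminescence counterscreen for detection-kit interference: compounds at 19.5 nM–39.8 uM final, 15 min RT with 1 uM D-luciferin or buffer only; detection reagent added, 30 min RT, then read.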

[11] = Dual reporter qHTS for agonist of Pregnane X Receptor (hPXR) against the NCATS DSHEA and TCM libraries: Fluorescence readout (AID 1920058)
Summary of the method: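 In this qHTS counter-read, reporter-bearing HepG2 cells in charcoal-stripped serum received substances for approximately 24 h before viability was assessed fluorometrically with CellTiter-Fluor.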

[12] = molecular target: Nuclear receptor subfamily 1 group I member 2 (Homo sapiens) (UniProt O75469); assay: Dual reporter qHTS for antagonist of Pregnane X Receptor (hPXR) against the NCATS DSHEA and TCM libraries: Luminescence Readout (AID 1920060);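 also: HepG2 cells carrying hPXR luciferase reporter stimulated with rifampicin at 2 µM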
Nuclear receptor subfamily 1 group I member 2 (Homo sapiens), sequence (O75469 whole entry, looked up): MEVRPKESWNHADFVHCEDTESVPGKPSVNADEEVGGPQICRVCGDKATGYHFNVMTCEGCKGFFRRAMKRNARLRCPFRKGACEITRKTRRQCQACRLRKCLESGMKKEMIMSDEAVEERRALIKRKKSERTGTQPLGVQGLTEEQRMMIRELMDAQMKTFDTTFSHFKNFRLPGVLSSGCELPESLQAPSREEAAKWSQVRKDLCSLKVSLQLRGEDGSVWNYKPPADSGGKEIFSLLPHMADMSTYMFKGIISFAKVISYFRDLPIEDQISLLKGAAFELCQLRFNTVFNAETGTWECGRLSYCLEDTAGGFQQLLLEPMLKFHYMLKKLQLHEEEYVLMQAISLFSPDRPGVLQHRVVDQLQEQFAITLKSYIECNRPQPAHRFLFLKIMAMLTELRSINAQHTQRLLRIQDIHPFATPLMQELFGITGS
Summary of the method: (§3)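 HepG2 hPXR-Luc, 2000 cells/well, charcoal-stripped FBS medium; 5 h attach; RIF 2 uM final; 24 h 37C/5% CO2; CellTiter-Fluor 1 h, fluor 405/540; ONE-Glo 30 min RT, lum.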

[13] = molecular target: Cytochrome P450 2C19 (Homo sapiens) (UniProt P33261); assay: qHTS for inhibitors of CYP2C19 against the NCATS DSHEA and TCM libraries (AID 1919974);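 also: luminescence from luciferin released by CYP2C19 oxidation of a pro-luciferin substrate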; also: potency is read from the fitted curve at half-maximal effect
Cytochrome P450 2C19 (Homo sapiens), sequence (P33261 whole entry, looked up): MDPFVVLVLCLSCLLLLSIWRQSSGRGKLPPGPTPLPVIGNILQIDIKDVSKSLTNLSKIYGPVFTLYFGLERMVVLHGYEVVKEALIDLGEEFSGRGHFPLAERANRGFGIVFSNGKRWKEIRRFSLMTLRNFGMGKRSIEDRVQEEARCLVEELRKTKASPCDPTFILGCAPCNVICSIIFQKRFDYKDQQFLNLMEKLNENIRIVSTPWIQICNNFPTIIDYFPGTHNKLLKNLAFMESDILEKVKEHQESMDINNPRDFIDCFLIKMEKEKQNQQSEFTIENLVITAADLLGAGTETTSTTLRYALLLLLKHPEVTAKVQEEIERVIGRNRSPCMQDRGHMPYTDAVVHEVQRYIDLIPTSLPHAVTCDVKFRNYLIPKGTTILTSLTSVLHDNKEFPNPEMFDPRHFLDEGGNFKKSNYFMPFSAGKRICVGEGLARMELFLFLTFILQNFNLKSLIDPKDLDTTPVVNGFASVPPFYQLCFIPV
Summary of the method: as §2

[14] = Dual reporter qHTS for antagonist of Pregnane X Receptor (hPXR) against the NCATS DSHEA and TCM libraries: Fluorescence Readout (AID 1920061)
Summary of the method: as §3

[15] = molecular target: Glucocorticoid receptor (Homo sapiens) (UniProt P04150); assay: GR-EFC Redistribution (AID 451; calls by dose curve; also: potency is read from the fitted curve at half-maximal effect); settings: CHO-K1 GR-EFC translocation, beta-gal luminescence, 2 h
Glucocorticoid receptor (Homo sapiens), sequence (P04150 whole entry, looked up, the tested form may be a part): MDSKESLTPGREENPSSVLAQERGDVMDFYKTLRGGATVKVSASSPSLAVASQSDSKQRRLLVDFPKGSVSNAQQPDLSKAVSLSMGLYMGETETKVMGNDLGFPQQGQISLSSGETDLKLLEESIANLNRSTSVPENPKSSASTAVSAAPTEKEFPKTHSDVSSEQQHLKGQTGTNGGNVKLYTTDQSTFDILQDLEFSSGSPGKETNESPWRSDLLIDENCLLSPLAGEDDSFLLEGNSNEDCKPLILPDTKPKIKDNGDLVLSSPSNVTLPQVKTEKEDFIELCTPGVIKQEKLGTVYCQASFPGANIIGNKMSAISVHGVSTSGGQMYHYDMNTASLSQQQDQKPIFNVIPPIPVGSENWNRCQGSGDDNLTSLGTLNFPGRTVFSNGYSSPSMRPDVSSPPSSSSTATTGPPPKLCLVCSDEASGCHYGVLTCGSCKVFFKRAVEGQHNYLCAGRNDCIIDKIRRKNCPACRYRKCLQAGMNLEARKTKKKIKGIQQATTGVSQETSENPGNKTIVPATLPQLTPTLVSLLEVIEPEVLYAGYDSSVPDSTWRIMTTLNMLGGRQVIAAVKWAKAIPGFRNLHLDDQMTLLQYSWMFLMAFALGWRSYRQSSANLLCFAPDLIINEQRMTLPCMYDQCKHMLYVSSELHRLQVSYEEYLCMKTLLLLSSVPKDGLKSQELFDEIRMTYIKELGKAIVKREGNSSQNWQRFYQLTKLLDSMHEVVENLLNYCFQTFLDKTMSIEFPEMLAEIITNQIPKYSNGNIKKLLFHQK
Summary of the method: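 CHO-K1 cells expressing nuclear EA and GR-ED fragments of b-gal; compounds titrated up to 46 uM final, 2 h at 37 C. GR nuclear translocation read as complemented b-gal luminescence after 1 h RT detection.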

[16] = AP1 Signaling Pathway (AID 357; active = well fitted curve in either direction with a large enough effect, not every such curve was filed as active;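 also: ME-180 reporter cells stimulated with EGF at its EC50 level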); settings: ME-180 (cervical carcinoma) AP-1-bla reporter, EGF-induced, beta-lactamase ratio, 5 h; at 7.69 µM (top of the series) unless noted
Summary of the method: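 In this screen, ME-180 cells in Opti-MEM with 0.5% dialyzed FBS received EC50 EGF and compound titrations for 5 h. AP-1 reporter beta-lactamase was detected via CCF4 ratio, giving AC50 for positive and negative modulators.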

[17] = NFAT Signaling Pathway (AID 444; active = well fitted curve in either direction with a large enough effect, not every such curve was filed as active;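 also: carbachol stimulus at about its EC50 of 1 µM final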); settings: Jurkat NFAT-bla M1, carbachol, beta-lactamase ratio, 5 h; at 7.69 µM (top of the series) unless noted
Summary of the method: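 Jurkat cells with NFAT-driven β-lactamase reporter and co-expressed M1 receptor, stimulated with carbachol (final 1 uM, ~EC50), compound titration, 5 h at 37 °C. CCF4 loaded 1 h at RT; 460/530 nm ratio gave %activity and AC50.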

[18] = molecular target: Glucocorticoid receptor (Homo sapiens) (UniProt P04150); assay: GR-GFP Redistribution (AID 450;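 active = compounds whose dose series gives a full or clear partial fitted curve of increased nuclear translocation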; also: potency is read from the fitted curve at half-maximal effect); settings: U2OS GR-GFP nuclear translocation, laser cytometry, 2 h
[19] = molecular target: Ubiquitin carboxyl-terminal hydrolase 1 (Homo sapiens) (UniProt O94782); assay: Inhibitors of USP1/UAF1: Pilot qHTS (AID 504865);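 also: rhodamine fluorescence freed from ubiquitin-rhodamine substrate followed over time; top concentration of the series differs between compounds; nearly all actives have a fitted effect of over 35% in size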
Ubiquitin carboxyl-terminal hydrolase 1 (Homo sapiens), sequence (O94782 whole entry, looked up): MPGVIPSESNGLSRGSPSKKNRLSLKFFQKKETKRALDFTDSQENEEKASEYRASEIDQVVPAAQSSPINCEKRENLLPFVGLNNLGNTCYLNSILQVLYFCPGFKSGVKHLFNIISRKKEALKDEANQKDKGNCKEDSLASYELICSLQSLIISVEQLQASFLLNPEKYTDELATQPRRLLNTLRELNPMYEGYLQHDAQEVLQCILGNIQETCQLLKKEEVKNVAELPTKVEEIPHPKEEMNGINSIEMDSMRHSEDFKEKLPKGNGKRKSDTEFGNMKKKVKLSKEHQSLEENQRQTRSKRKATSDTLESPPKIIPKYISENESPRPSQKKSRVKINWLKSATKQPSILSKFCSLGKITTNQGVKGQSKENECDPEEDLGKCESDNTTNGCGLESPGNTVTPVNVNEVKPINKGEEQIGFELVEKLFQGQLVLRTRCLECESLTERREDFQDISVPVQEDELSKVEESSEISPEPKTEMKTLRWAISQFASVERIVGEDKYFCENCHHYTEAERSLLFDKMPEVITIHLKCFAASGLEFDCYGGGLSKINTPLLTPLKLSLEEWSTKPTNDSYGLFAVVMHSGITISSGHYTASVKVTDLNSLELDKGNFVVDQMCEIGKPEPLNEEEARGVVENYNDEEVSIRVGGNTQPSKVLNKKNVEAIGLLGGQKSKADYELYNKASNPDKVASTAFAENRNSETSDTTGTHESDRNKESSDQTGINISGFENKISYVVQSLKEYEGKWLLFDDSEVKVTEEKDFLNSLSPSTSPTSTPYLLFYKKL
Summary of the method: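 1nM USP1/UAF1 + cpd, 15 min RT; start w/ Ub-Rho 150nM final; kinetic FL 480/540 nm, 6 reads q60 s. Buffer 50mM HEPES pH 7.8, 0.5mM EDTA, 1mM TCEP, 0.01% Tween-20, 0.1 mg/ml BSA.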

SMILES | Potency [1] | outcome [2] | Potency [3] | outcome [4] | outcome [5] | Potency [6] | Potency [7] | outcome [8] | Potency [9] | max response [10] [%] | outcome [11] | outcome [12] | Potency [13] | outcome [14] | Potency [15] [µM] | activity change, negative = inhibition [16] [%] | activity change, negative = inhibition [17] [%] | Potency [18] [µM] | Potency [19]
COc1cc(/C=C/c2ccccc2)oc(=O)c1 | inactive | inactive | 12.6 µM (active) | inactive | inactive | inactive | inactive | inactive | 7.08 µM (active) | 2.93 | inactive | inactive |  |  |  |  |  |  | 
O=Cc1ccccc1O |  | inactive | inactive | inactive | inactive | inactive | inactive | inactive | inactive | 1.96 | inactive | inactive | inactive |  |  |  |  |  | 
C=C(C)C(CC=C(C)C)CC12CC(CC=C(C)C)C(C)(C)C(CC=C(C)C)(C(=O)/C(=C(\O)c3ccc(O)c(O)c3)C1=O)C2=O (stereo unspecified) |  | inactive | inactive | inactive | inactive | 14.1 µM (active) | 28.2 µM (active) |  |  | 3.47 | inactive | inactive | 25.1 µM (active) |  |  |  |  |  | 
CCCCCCCCC/C=C/C(=O)CCc1ccc(O)c(OC)c1 |  | inactive |  | inactive | inactive | 15.8 µM (active) |  | inactive |  | 4.66 | inactive | inactive | 3.98 µM (active) | inactive |  |  |  |  | 
O=C(/C=C/c1ccc(O)c(O)c1)OC1[C@H](O)CC(O)(C(=O)O)C[C@@H]1O (stereo partly specified) |  | inactive | inactive |  | inactive | inactive |  | inactive | inactive | -1.19 | inactive | inactive | inactive | inactive |  |  |  |  | 
CCCCCCCCCCCCCCCCCCCCCC(=O)O |  | inactive | inactive | inactive | inactive | inactive | inactive | inactive | inactive | 3.78 | inactive | inactive | inactive |  |  |  |  |  | 
COc1ccc(/C=C/c2cc(OC)cc(=O)o2)cc1 | inactive | inactive | 14.1 µM (active) | inactive | inactive | inactive | inactive | inactive | 10 µM (active) | 0.752 | inactive | inactive |  | inactive |  |  |  |  | 
CC(C)=CCC[C@](C)(O[C@@H]1O[C@H](CO)[C@@H](O)[C@H](O)[C@H]1O)[C@H]1CC[C@]2(C)[C@@H]1[C@H](O)C[C@@H]1[C@@]3(C)CC[C@H](O)C(C)(C)[C@@H]3[C@@H](O[C@@H]3O[C@H](CO)[C@@H](O)[C@H](O)[C@H]3O)C[C@]12C |  | inactive |  | inactive |  | inactive | inactive | inactive | inactive | 2.82 | inactive | inactive | inactive | inactive |  |  |  |  | 
CCCCC/C=C/C(=O)CCc1ccc(O)c(OC)c1 |  | inactive | inactive | inactive | inactive | 17.8 µM (active) |  | inactive | 15.8 µM (active) | 4.24 | inactive | inactive | 7.08 µM (active) |  |  |  |  |  | 
C[C@@H]1OC(O[C@H]2[C@H](O)[C@@H](O)[C@H](OC[C@H]3O[C@@H](OC(=O)[C@]45CCC(C)(C)C[C@@H]4C4=CCC6[C@@]7(C)CC[C@H](OC8OC[C@H](O)[C@H](O)[C@H]8OC8O[C@@H](C)[C@H](O)[C@@H](O)[C@H]8O)[C@@](C)(CO)C7CC[C@@]6(C)[C@]4(C)CC5)[C@H](O)[C@@H](O)[C@@H]3O)O[C@@H]2CO)[C@H](O)[C@H](O)[C@H]1O (stereo partly specified) |  | inactive | inactive | inactive | inactive | inactive |  | inactive | inactive | -2.4 | inactive | inactive | inactive |  |  |  |  |  | 
O=c1cc(-c2ccc(O)c(O)c2)oc2cc(O[C@@H]3O[C@@H](CO)[C@@H](O)[C@@H](O)[C@H]3O)cc(O)c12 | 7.94 µM (active) |  | 28.2 µM (active) | inactive | inactive | inactive | inactive | inactive | 3.98 µM (active) | 0.762 | inactive | inactive | 3.55 µM (active) |  | > 46 |  |  |  | 
Cc1nc2cnc(N3CCOCC3)nc2n(CCc2ccccc2)c1=O | inactive |  |  |  |  |  |  |  |  |  |  |  |  |  |  | 3.7 | 15.3 | > 9.22 | inactive

Source: PubChem BioAssay (NCATS)
